Source: PubChem BioAssay (EPA / NIEHS)
The source holds several records for some structures; these can differ, active in one and inactive in another. The source made the active and inactive calls. How the source made its calls: active means hit-call score of the fitted dose curve at least 0.9, where 1 is the maximum; inactive means score below 0.9.

Key:
[1] = BSK_3C_TissueFactor: BioMAP Diversity Plus: 3C Assay for Tissue Factor Biomarker Activity (AID 2282997); details: BioMAP 3C HUVEC, tissue factor biomarker readout; actives raise or lower the signal
Outline: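 Cells used were primary human umbilical vein endothelial cells. They were dosed with chemical, and after 24 h Tissue Factor was quantified by ELISA. Curves were fitted bidirectionally with DMSO as baseline.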

[2] = BSK_3C_uPAR: BioMAP Diversity Plus: 3C Assay for Urokinase-type plasminogen activator receptor (uPAR) Biomarker Activity (AID 2282998); details: BioMAP 3C HUVEC, uPAR biomarker ELISA; actives raise or lower the signal
Outline: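 Endothelial primary cells of human umbilical vein origin received test chemical; 24 h later uPAR was assayed by ELISA. Fitting was bidirectional, DMSO as negative control.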

[3] = BSK_3C_VCAM1: BioMAP Diversity Plus: 3C Assay for Vascular cell adhesion molecule 1 (VCAM1) Biomarker Activity (AID 2282999); details: BioMAP 3C HUVEC, VCAM1 ELISA, cytokine-stimulated; actives raise or lower the signal
Outline: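 Vascular primary endothelium (human umbilical vein) was exposed to chemicals and assayed 24 h later. VCAM-1 levels came from ELISA, with DMSO serving as baseline for bidirectional fitting.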

[4] = BSK_4H_Eotaxin3: BioMAP Diversity Plus: 4H Assay for Eotaxin 3 Biomarker Activity (AID 2283000); details: primary human endothelial cells (HUVEC); actives raise or lower the signal;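 further: CCL26 protein level quantified by ELISA in parallel with SRB cytotoxicity check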
Outline: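 Endothelial primary cells (human umbilical vein) exposed to compound for 24 h. ELISA detection of Eotaxin-3.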

[5] = BSK_3C_Proliferation: Cell Proliferation Assessment in the BioMAP Diversity Plus: 3C Assay (AID 2283006); details: primary human endothelial cells (HUVEC)
Outline: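 Proliferation as total protein: sulforhodamine B (0.1%) stain of TCA-fixed subconfluent human umbilical vein endothelial cells, absorbance 560 nm, 48 h after dosing. Activity fitted in both directions against DMSO baseline.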

[6] = read-out: E-selectin (Homo sapiens) (UniProt P16581); assay: BSK_3C_Eselectin: BioMAP Diversity Plus: 3C Assay for Eselectin Biomarker Activity (AID 2283015); details: primary human endothelial cells (HUVEC); actives raise or lower the signal;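 further: cell surface E-selectin protein quantified by ELISA 24 h after dosing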
Outline: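 Human vascular endothelium from umbilical vein is exposed to test chemicals for 24 h. E-selectin levels are read by ELISA and compared with DMSO controls.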

[7] = read-out: Interleukin-1 alpha (IL1a), IL1A (gene 3552); assay: BSK_BE3C_IL1a: BioMAP Diversity Plus: BE3C Assay for Interleukin-1 alpha (IL1a) Biomarker Activity (AID 2283016); details: primary human bronchial epithelial cells; actives raise or lower the signal
Outline: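 IL-1a measured by ELISA after 24 h treatment of human primary bronchial epithelial cells, with gain or loss of signal fitted versus DMSO. Parallel cultures stained with SRB gauge overt cytotoxicity.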

[8] = read-out: Monocyte Chemoattractant Protein-1 (MCP1), CCL2 (gene 6347); assay: BSK_4H_MCP1: BioMAP Diversity Plus: 4H Assay for Monocyte Chemoattractant Protein-1 (MCP1) Biomarker Activity (AID 2283018); details: primary human endothelial cells (HUVEC); actives raise or lower the signal
Outline: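 ELISA of MCP-1 (CCL2) 24 h after chemical dosing of HUVEC in the BioMAP 4H system. Gain or loss versus DMSO fitted; parallel SRB staining (560 nm) tracked overt cytotoxicity.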

[9] = read-out: Human Leukocyte Antigen - DR isotype (HLADR), HLA-DRA (gene 3122); assay: BSK_3C_HLADR: BioMAP Diversity Plus: 3C Assay for Human Leukocyte Antigen - DR isotype (HLADR) Biomarker Activity (AID 2283019); details: primary human endothelial cells (HUVEC); actives raise or lower the signal
Outline: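 Endothelial cells from human umbilical vein are treated with test chemical; after 24 h, HLA-DR levels are measured by ELISA. Data are fitted in both directions using DMSO as the baseline.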

[10] = read-out: Interleukin-8 (IL8), CXCL8 (gene 3576); assay: BSK_3C_IL8: BioMAP Diversity Plus: 3C Assay for Interleukin-8 (IL8) Biomarker Activity (AID 2283020); details: primary human endothelial cells (HUVEC); actives raise or lower the signal
Outline: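 IL-8 was measured by ELISA in HUVEC cultures 24 h after chemical dosing, with gain or loss of signal fitted relative to DMSO. Parallel SRB total-protein staining tracked overt cytotoxicity.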

[11] = read-out: Monokine induced gamma interferon (MIG), CXCL9 (gene 4283); assay: BSK_3C_MIG: BioMAP Diversity Plus: 3C Assay for Monokine induced gamma interferon (MIG) Biomarker Activity (AID 2283021); details: primary human endothelial cells (HUVEC); actives raise or lower the signal
Outline: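 ELISA measurement of MIG in human umbilical vein endothelial cells 24 h after treatment. Cytotoxicity tracked by SRB staining in parallel cultures; gain or loss of signal fitted relative to DMSO.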

[12] = BSK_3C_SRB: Viability Assessment in the BioMAP Diversity Plus: 3C Assay (AID 2283023); details: primary human endothelial cells (HUVEC);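 further: fitted both ways against DMSO so a hit may be signal rise or drop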
Outline: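 Cells were dosed with chemical, cultured 24 h, fixed with 10% TCA, stained with 0.1% SRB and read at 560 nm. Human umbilical vein endothelium was used; DMSO served as negative control and baseline.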

[13] = read-out: Matrix Metallopeptidase 1 (MMP1), MMP1 (gene 4312); assay: BSK_BE3C_MMP1: BioMAP Diversity Plus: BE3C Assay for Matrix Metallopeptidase 1 (MMP1) Biomarker Activity (AID 2283024); details: primary human bronchial epithelial cells; actives raise or lower the signal
Outline: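 ELISA measurement of MMP-1 after 24 h compound exposure of primary human bronchial epithelial cells. Changes in either direction fitted relative to DMSO; parallel SRB staining checked overt cytotoxicity.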

[14] = read-out: Pselectin, SELP (gene 6403); assay: BSK_4H_Pselectin: BioMAP Diversity Plus: 4H Assay for Pselectin Biomarker Activity (AID 2283026); details: primary human endothelial cells (HUVEC); actives raise or lower the signal
Outline: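 ELISA of surface P-selectin on HUVEC, 24 h after dosing, with parallel SRB staining (0.1% after 10% TCA fixation, 560 nm) for overt cytotoxicity. Activity fitted in both directions relative to DMSO.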

[15] = BSK_4H_SRB: Viability Assessment in the BioMAP Diversity Plus: 4H Assay (AID 2283027); details: primary human endothelial cells (HUVEC);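 further: cells exposed to compound for 24 h before staining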
Outline: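 Cytotoxicity readout: sulforhodamine B (0.1%) staining of total protein after 10% TCA fixation, measured at 560 nm in human umbilical vein endothelium at 24 h. DMSO set the baseline; fitting was bidirectional.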

[16] = BSK_BE3C_SRB: Viability Assessment in the BioMAP Diversity Plus: BE3C Assay (AID 2283028); details: primary human bronchial epithelial cells
Outline: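 Overt cytotoxicity was assessed as total protein in confluent human primary bronchial epithelial cultures 24 h after chemical addition, using 0.1% sulforhodamine B staining read at 560 nm.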

[17] = read-out: Urokinase-type plasminogen activator receptor (uPAR), PLAUR (gene 5329); assay: BSK_4H_uPAR: BioMAP Diversity Plus: 4H Assay for Urokinase-type plasminogen activator receptor (uPAR) Biomarker Activity (AID 2283030); details: primary human endothelial cells (HUVEC); actives raise or lower the signal
Outline: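 Chemicals are dosed onto human vascular endothelial primary cells (umbilical vein). After 24 h, uPAR is read by ELISA. Gain or loss of signal is fitted relative to DMSO.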

[18] = read-out: Vascular endothelial growth factor receptor 2 (Homo sapiens) (UniProt P35968); assay: BSK_4H_VEGFRII: BioMAP Diversity Plus: 4H Assay for Vascular endothelial growth factor receptor 2 (VEGFR2) Biomarker Activity (AID 2283031); details: primary human endothelial cells (HUVEC); actives raise or lower the signal;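 on AC50: cell-surface VEGFR2 protein level quantified by ELISA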
Outline: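 VEGFRII levels on human vascular endothelial primary cells were determined by ELISA at 24 hours post-dosing, with gain- or loss-of-signal fitted against DMSO controls.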

[19] = read-out: Human Leukocyte Antigen - DR isotype (HLADR), HLA-DRA (gene 3122); assay: BSK_BE3C_HLADR: BioMAP Diversity Plus: BE3C Assay for Human Leukocyte Antigen - DR isotype (HLADR) Biomarker Activity (AID 2283032); details: primary human bronchial epithelial cells; actives raise or lower the signal
Outline: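 Cell-surface HLA-DR ELISA readout at 24 h after dosing in the BE3C primary human lung bronchial epithelial system; gain or loss of signal against DMSO, with parallel sulforhodamine B staining of total protein for overt cytotoxicity.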

[20] = read-out: Vascular cell adhesion molecule 1 (VCAM1), VCAM1 (gene 7412); assay: BSK_4H_VCAM1: BioMAP Diversity Plus: 4H Assay for Vascular cell adhesion molecule 1 (VCAM1) Biomarker Activity (AID 2283033); details: primary human endothelial cells (HUVEC); actives raise or lower the signal;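 further: cell-surface VCAM-1 protein measured by ELISA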
Outline: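 VCAM-1 ELISA read 24 h after chemical dosing of HUVEC in the BioMAP 4H system, with gain or loss of signal fitted relative to DMSO. Parallel SRB staining (560 nm) checked overt cytotoxicity.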

[21] = read-out: Interferon-gamma inducible Protein 10 (IP10), CXCL10 (gene 3627); assay: BSK_BE3C_IP10: BioMAP Diversity Plus: BE3C Assay for Interferon-gamma inducible Protein 10 (IP10) Biomarker Activity (AID 2283034); details: primary human bronchial epithelial cells; actives raise or lower the signal
Outline: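 IP-10 quantified by ELISA in human primary bronchial epithelial cell cultures at 24 hours post-dosing. Gain or loss of signal fitted relative to DMSO; parallel SRB staining assessed overt cytotoxicity.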

[22] = read-out: Monokine induced gamma interferon (MIG), CXCL9 (gene 4283); assay: BSK_BE3C_MIG: BioMAP Diversity Plus: BE3C Assay for Monokine induced gamma interferon (MIG) Biomarker Activity (AID 2283035); details: primary human bronchial epithelial cells; actives raise or lower the signal;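 further: MIG protein measured by ELISA in BE3C cultures after 24 h of dosing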
Outline: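 hu bronchial epithelial 1° cells, 24 h cpd; MIG by ELISA; bidirectional fit, DMSO = baseline.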

[23] = read-out: Plasminogen activator inhibitor-1 (PAI1), SERPINE1 (gene 5054); assay: BSK_BE3C_PAI1: BioMAP Diversity Plus: BE3C Assay for Plasminogen activator inhibitor-1 (PAI1) Biomarker Activity (AID 2283037); details: primary human bronchial epithelial cells; actives raise or lower the signal
Outline: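 PAI-1 was measured by ELISA in human primary bronchial epithelial cultures 24 h after chemical dosing, with cytotoxicity checked by SRB total-protein staining in parallel cultures. Activity was fitted in both directions relative to DMSO.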

[24] = read-out: Urokinase-type plasminogen activator receptor (uPAR), PLAUR (gene 5329); assay: BSK_BE3C_uPAR: BioMAP Diversity Plus: BE3C Assay for Urokinase-type plasminogen activator receptor (uPAR) Biomarker Activity (AID 2283039); details: primary human bronchial epithelial cells; actives raise or lower the signal;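 further: cells exposed to compound for one day before measurement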
Outline: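 uPAR levels were measured by ELISA after 24 h compound treatment of primary human bronchial epithelial cells, fitted in both directions relative to DMSO. Parallel SRB staining served as the cytotoxicity read-out.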

[25] = read-out: Interleukin-6 (IL6), IL6 (gene 3569); assay: BSK_CASM3C_IL6: BioMAP Diversity Plus: CASM3C Assay for Interleukin-6 (IL6) Biomarker Activity for (AID 2283040); details: primary human coronary artery smooth muscle cells; actives raise or lower the signal
[26] = read-out: Interleukin-8 (IL8), CXCL8 (gene 3576); assay: BSK_CASM3C_IL8: BioMAP Diversity Plus: CASM3C Assay for Interleukin-8 (IL8) Biomarker Activity (AID 2283042); details: primary human coronary artery smooth muscle cells; actives raise or lower the signal;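 further: IL-8 protein level quantified by ELISA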

Sequence of E-selectin (Homo sapiens) (P16581 whole entry, looked up): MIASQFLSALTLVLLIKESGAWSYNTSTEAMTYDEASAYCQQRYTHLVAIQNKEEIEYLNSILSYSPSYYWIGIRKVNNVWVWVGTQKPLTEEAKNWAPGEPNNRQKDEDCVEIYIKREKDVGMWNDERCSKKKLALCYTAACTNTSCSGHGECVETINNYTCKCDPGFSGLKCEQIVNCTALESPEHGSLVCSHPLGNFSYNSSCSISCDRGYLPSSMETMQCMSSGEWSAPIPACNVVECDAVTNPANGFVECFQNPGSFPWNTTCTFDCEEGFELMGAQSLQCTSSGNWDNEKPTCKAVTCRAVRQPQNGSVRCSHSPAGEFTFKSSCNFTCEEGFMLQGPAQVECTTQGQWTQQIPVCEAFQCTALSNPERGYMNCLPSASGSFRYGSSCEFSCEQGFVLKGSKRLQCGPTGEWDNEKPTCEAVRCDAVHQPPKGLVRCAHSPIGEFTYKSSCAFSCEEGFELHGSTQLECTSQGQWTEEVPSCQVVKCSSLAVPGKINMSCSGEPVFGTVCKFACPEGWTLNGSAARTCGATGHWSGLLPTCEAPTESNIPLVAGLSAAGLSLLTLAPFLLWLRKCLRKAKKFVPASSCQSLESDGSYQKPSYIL

In the case of `CCCC[N+](CCCC)(CCCC)CCCC`, the outcome [1] is reported as “inactive”, the outcome [2] is reported as “inactive” and the outcome [3] is reported as “inactive”. For the same compound, the outcome [4] was “inactive”, the outcome [5] was “inactive” and the outcome [6] was “inactive”. The outcome [7] was “inactive”, the outcome [8] was “inactive” and the outcome [9] was “inactive”. For the same compound, the outcome [10] was “inactive”, the outcome [11] was “inactive” and the outcome [12] was “inactive”. The AC50 [13] was 3.97 µM (active), the outcome [13] was “inactive” and the outcome [14] was “inactive”. For the same compound, the outcome [15] was “inactive”, the outcome [16] was “inactive” and the outcome [17] was “inactive”. For the same compound, the AC50 [18] was 2.14 µM (active), the outcome [18] was “inactive” and the outcome [19] was “inactive”. For the same compound, the outcome [20] was “inactive”, the outcome [21] was “inactive” and the outcome [22] was “inactive”. The outcome [23] was “inactive”, the outcome [24] was “inactive” and the outcome [25] was “inactive”. For the same compound, the outcome [26] was “inactive”.
